Laboratory results: PubChem BioAssay (NCI)
This is part of a sample that, as a whole, favours compounds with a hit. Of some 79,000 tested, about 15% had one in any assay. Rule as the data show it: active = growth inhibition above about 70%; inactive = the rest.

Experiments:
[1] = NCI Yeast Anticancer Drug Screen. Data for the rad50 strain (AID 155);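 also: 0% = growth of vehicle-only cultures of the same strain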; conditions: S. cerevisiae rad50 strain growth inhibition; at 50.0 µM; active compounds read high
Method in brief: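 Inhibition values express reduced yeast growth in compound-treated cultures relative to vehicle-treated controls.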

[2] = NCI Yeast Anticancer Drug Screen. Data for the mec2-1 strain (AID 157); conditions: S. cerevisiae mec2-1 strain, at 50.0 µM, active compounds read high
Method in brief: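 Growth inhibition is read against vehicle-treated controls after compound exposure of the mec2-1 yeast strain, which is defective in DNA damage repair or cell cycle control.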

[3] = NCI Yeast Anticancer Drug Screen. Data for the sgs1 mgt1 strain (AID 161);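 also: 0% = growth of cultures given vehicle only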; conditions: S. cerevisiae sgs1 mgt1 strain, at 50.0 µM, active compounds read high
Method in brief: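 Growth of a repair-deficient yeast mutant was monitored after compound treatment and expressed as inhibition relative to vehicle-treated cultures.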

[4] = NCI Yeast Anticancer Drug Screen. Data for the cln2 rad14 strain (AID 165);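 also: 0% = growth equal to vehicle treated cultures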; conditions: S. cerevisiae cln2 rad14 strain, at 50.0 µM, active compounds read high
Method in brief: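 Growth inhibition, relative to vehicle-treated controls, is the read-out. The test organism is a yeast strain with defined genetic alterations, cln2 rad14.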

[5] = NCI Yeast Anticancer Drug Screen. Data for the bub3 strain (AID 167); conditions: S. cerevisiae bub3 mutant strain, at 50.0 µM, active compounds read high
Method in brief: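 Steps: expose the mutant yeast strain to compound; grow alongside vehicle-treated cultures; measure growth; express inhibition against the vehicle cultures.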

[6] = NCI Yeast Anticancer Drug Screen. Data for the mlh1 rad18 strain (AID 175); conditions: S. cerevisiae mlh1 rad18 strain growth inhibition; at 50.0 µM; active compounds read high
Method in brief: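 Cells of a genetically altered yeast strain, deficient in DNA damage repair, were treated with compound. Their growth was then compared with that of vehicle-treated cultures to give inhibition.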

Measured: growth inhibition

O=[N+]([O-])C(/C=C(\Cl)[N+](=O)[O-])=C(N1CCCCC1)N1CCCCC1
inactive: [1] 10.8% | [2] -1.8% | [3] 5.85% | [4] -5.55% | [5] 26.2% | [6] 18.1%

Cn1cnc2nc(N)[nH]c(=O)c21
inactive: [1] 37.2% | [2] 6.45% | [3] 2.5% | [4] -14.4% | [5] -0.95% | [6] 13.7%

CN1C(=O)CC(c2cccc(C3CC(=O)N(C)C3=O)n2)C1=O (stereo unspecified)
inactive: [1] -18.6% | [2] -23.7% | [3] -17.6% | [4] -5.8% | [5] -11.7% | [6] -13.7%

COc1ccc(C=Nc2c(O)ccc3c2CCCC3)cc1OC
inactive: [1] 9.55% | [2] 4.7% | [3] -6.1% | [4] -49.3% | [5] 1.95% | [6] 14.9%

O=C1Cc2c(c3ccccc3c3ccccc23)C1
inactive: [1] 20.9% | [2] 7.5% | [3] -4.1% | [4] -41% | [5] 4% | [6] 20.9%

C/C(N)=C\c1nc(=O)ccs1
inactive: [1] 10.9% | [2] 11.8% | [3] 2.35% | [4] 24.8% | [5] 5.2% | [6] 13.3%

O=S(=O)(Oc1ccc(OS(=O)(=O)c2ccccc2)cc1)c1ccccc1
inactive: [1] -8.8% | [2] 1% | [3] -0.3% | [4] 0.05% | [5] 12.5% | [6] 14.6%

Nc1cnc(N)nc1
inactive: [1] -8.4% | [2] -18.8% | [3] -21.6% | [4] -24.4% | [5] 11.8% | [6] -17.2%

CN(C)Cc1ccccc1COC(=O)c1ccc(Cl)cc1
inactive: [1] 12.8% | [2] 11.5% | [3] 15.1% | [4] 9.75% | [5] 17.4% | [6] 20.9%

CCOC(=O)CC(C)C1(C=O)CCCCC1=O (stereo unspecified)
inactive: [1] -3.2% | [2] -30.3% | [3] -11.7% | [4] 7.25% | [5] -19.5% | [6] -17.4%

CCCCCCCCCCCCCCSc1ccc2ccccc2c1
inactive: [1] -9.15% | [2] 9.3% | [3] -2.7% | [4] -20.2% | [5] -8.65% | [6] -20.3%

CN(CCO)CCC1COc2ccccc2O1 (stereo unspecified)
inactive: [1] 2.1% | [2] -29.6% | [3] 0.25% | [4] 12.1% | [5] -1.05% | [6] 1.25%

Cc1cc(S(=O)(=O)Nc2n[nH]c(Nc3ccccc3)n2)c(SCC(=O)O)cc1Cl
inactive: [1] 11.3% | [2] 52.8% | [3] 51.2% | [4] -0.25% | [5] -4.2% | [6] 23.1%

OCC(O)c1ccc(Cl)cc1 (stereo unspecified)
inactive: [1] -23% | [2] -17.6% | [3] -14.8% | [4] -14% | [5] -15.8% | [6] -0.3%

O=c1cc(C(Br)(Br)Br)[nH]c2ccccc12
inactive: [1] 19.4% | [2] 3.25% | [3] 9.45% | [4] -5.7% | [5] 4.55% | [6] 18%

Cn1c(=O)c2c(nc(N)n2C)n(C)c1=O
inactive: [1] -16.8% | [2] -8.35% | [3] 5.8% | [4] -30.2% | [5] -33.6% | [6] -20.4%

C[Si]1(C)CC[Si](C)(C)OS(=O)(=O)O1
inactive: [1] 8.2% | [2] -8.35% | [3] -4.75% | [4] -49.8% | [5] -9.05% | [6] 3.6%

CN=C(Nc1cccc(C(F)(F)F)c1)SCc1ccc(N=C=S)cc1
inactive: [1] 9.7% | [2] 28.3% | [3] 60% | [4] 10.2% | [5] 38.8% | [6] 38.5%

CCC(=O)N1CCN(C(=O)CC)c2ccccc21
inactive: [1] -3% | [2] -5.8% | [3] -0.25% | [4] -5.25% | [5] 0.75% | [6] 6.65%

Cc1ccc(S(=O)(=O)C23N=NC(C)(C)C2C2CCC3C2)cc1 (stereo unspecified)
inactive: [1] -8.4% | [2] -12% | [3] 1.1% | [4] -59.2% | [5] -50.3% | [6] 3.75%

Cc1ccc2nc(-c3cccc([N+](=O)[O-])c3)c(N=O)n2c1
inactive: [1] -0.7% | [2] 4.35% | [3] 1.05% | [4] -14.9% | [5] 2.1% | [6] 21.2%
